{
  "source": "PubChem BioAssay (EPA / NIEHS)",
  "note": "“And” between values parts separate entries of the source, which are not always exact repeats. Identical values can stand only once. More than one record can exist for a structure, and the calls need not agree. The source made the active and inactive calls. Rule for the calls: active = hit-call score of the fitted dose curve at least 0.9, where 1 is the maximum; inactive = score below 0.9.",
  "data": [
    {"target": "Hepatocyte nuclear factor 6 (Homo sapiens) (UniProt Q9UBC0)", "sequence (Q9UBC0 whole entry, looked up)": "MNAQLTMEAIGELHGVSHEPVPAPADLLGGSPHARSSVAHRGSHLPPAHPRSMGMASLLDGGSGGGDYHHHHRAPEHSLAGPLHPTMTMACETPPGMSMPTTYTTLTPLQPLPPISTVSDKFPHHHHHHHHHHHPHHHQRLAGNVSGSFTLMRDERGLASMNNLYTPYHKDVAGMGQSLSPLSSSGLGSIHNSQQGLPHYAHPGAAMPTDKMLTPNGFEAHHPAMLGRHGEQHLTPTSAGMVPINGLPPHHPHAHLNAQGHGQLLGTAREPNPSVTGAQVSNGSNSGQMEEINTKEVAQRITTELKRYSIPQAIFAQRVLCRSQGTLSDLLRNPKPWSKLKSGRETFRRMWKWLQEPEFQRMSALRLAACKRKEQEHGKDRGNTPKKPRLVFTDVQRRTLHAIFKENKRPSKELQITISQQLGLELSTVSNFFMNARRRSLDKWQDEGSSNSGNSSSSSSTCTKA", "assay": "ATG_HNF6_CIS: Attagene CIS-FACTORIAL HepG2 Assay for human Hepatocyte Nuclear Factor 6 (HNF6) (AID 2282952)", "conditions": "HepG2 Attagene cis-factorial HNF6 reporter transcription; actives raise or lower the signal", "summary_of_the_method": "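HepG2, transient MRTU transfection (cis promoters); 24 h chemical exposure; total RNA → oligo(dT) RT → PCR → 6-FAM labelling → HpaI cut → CE; bidirectional fit vs DMSO.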", "values": [
      {"molecule": "CC1(C)C(C=C(Cl)Cl)C1C(=O)OCc1cccc(Oc2ccccc2)c1", "note": "(stereo not drawn)", "outcome": "inactive"},
      {"molecule": "CCCOC(=O)c1ccc(C(=O)OCCC)nc1", "outcome": "inactive"},
      {"molecule": "O=C(Nc1ccc([N+](=O)[O-])cc1Cl)c1cc(Cl)ccc1O", "outcome": "inactive"},
      {"molecule": "COc1nc(C)nc(NC(=O)NS(=O)(=O)c2ccccc2OCCCl)n1", "outcome": "inactive"},
      {"molecule": "N#CSCSc1nc2ccccc2s1", "outcome": "inactive"},
      {"molecule": "CCC(O)=C1C(=O)CC(C(=O)O)CC1=O", "note": "(stereo not drawn)", "outcome": "inactive"},
      {"molecule": "CSC(=O)c1cccc2nnsc12", "outcome": "inactive"},
      {"molecule": "C[C@]12C[C@H](O)[C@H]3[C@@H](CCC4=CC(=O)CC[C@@]43C)[C@@H]1CC[C@@H]2C(=O)CO", "outcome": "inactive"},
      {"molecule": "O=C(O)C1(C(=O)Nc2ccc(Cl)cc2Cl)CC1", "outcome": "inactive"},
      {"molecule": "COC(=O)c1ccc(I)cc1S(=O)(=O)NC(=O)Nc1nc(C)nc(OC)n1", "outcome": "inactive"},
      {"molecule": "CC(=O)S[C@@H]1CC2=CC(=O)CC[C@]2(C)[C@H]2CC[C@@]3(C)[C@@H](CC[C@@]34CCC(=O)O4)[C@H]12", "outcome": "inactive"},
      {"molecule": "CCNc1nc(N)nc(Cl)n1", "outcome": "inactive"},
      {"molecule": "CC(C)CCCCCCc1ccc(O)cc1", "outcome": "inactive"},
      {"molecule": "CCCCOC(=O)[C@@H](C)Oc1ccc(Oc2ccc(C(F)(F)F)cn2)cc1", "outcome": "inactive"},
      {"molecule": "C#C[C@]1(O)CC[C@H]2[C@@H]3CCC4=CC(=O)CC[C@@H]4[C@H]3CC[C@@]21CC", "outcome": "inactive"},
      {"molecule": "CCCCC(CC)COC(=O)c1ccccc1C(=O)O", "note": "(stereo not drawn)", "outcome": "inactive"},
      {"molecule": "CCOC(=O)[C@H](C)Oc1ccc(Oc2nc3ccc(Cl)cc3o2)cc1", "outcome": "inactive"},
      {"molecule": "CC(=O)[C@H]1CC[C@H]2[C@@H]3CCC4=CC(=O)CC[C@]4(C)[C@H]3CC[C@]12C", "AC50": "182 µM (active)", "outcome": "inactive"},
      {"molecule": "CCCCOC(=O)C(C)Oc1ccc(Oc2ccc(C(F)(F)F)cn2)cc1", "note": "(stereo not drawn)", "outcome": "inactive"},
      {"molecule": "CCCCC(CC)CN1C(=O)C2C3C=CC(C3)C2C1=O", "note": "(stereo not drawn)", "outcome": "inactive"},
      {"molecule": "CCOC(=O)C(C)Oc1ccc(Oc2nc3ccc(Cl)cc3o2)cc1", "note": "(stereo not drawn)", "outcome": "inactive"},
      {"molecule": "CCN(CC)C(=O)c1cccc(C)c1", "outcome": "inactive"},
      {"molecule": "COC(=O)c1cccc(C)c1S(=O)(=O)NC(=O)Nc1nc(OCC(F)(F)F)nc(N(C)C)n1", "outcome": "inactive"},
      {"molecule": "OB(O)O", "outcome": "inactive"},
      {"molecule": "CCCCOCCOCCOCc1cc2c(cc1CCC)OCO2", "outcome": "inactive"},
      {"molecule": "CCCN(CCC)C(=O)SCC", "outcome": "inactive"},
      {"molecule": "CCCOC(=O)NCCCN(C)C", "outcome": "inactive"},
      {"molecule": "c1ccc(Nc2ccccc2)cc1", "outcome": "inactive"},
      {"molecule": "CCOC(=O)COc1cc(-n2ncc(C(F)(F)F)c(C)c2=O)c(F)cc1Cl", "outcome": "inactive"},
      {"molecule": "CCCCCOC(=O)COc1cc(N2C(=O)C3=C(CCCC3)C2=O)c(F)cc1Cl", "outcome": "inactive"}
    ]},
    {"target": "Heat shock factor protein 1 (Homo sapiens) (UniProt Q00613)", "sequence (Q00613 whole entry, looked up)": "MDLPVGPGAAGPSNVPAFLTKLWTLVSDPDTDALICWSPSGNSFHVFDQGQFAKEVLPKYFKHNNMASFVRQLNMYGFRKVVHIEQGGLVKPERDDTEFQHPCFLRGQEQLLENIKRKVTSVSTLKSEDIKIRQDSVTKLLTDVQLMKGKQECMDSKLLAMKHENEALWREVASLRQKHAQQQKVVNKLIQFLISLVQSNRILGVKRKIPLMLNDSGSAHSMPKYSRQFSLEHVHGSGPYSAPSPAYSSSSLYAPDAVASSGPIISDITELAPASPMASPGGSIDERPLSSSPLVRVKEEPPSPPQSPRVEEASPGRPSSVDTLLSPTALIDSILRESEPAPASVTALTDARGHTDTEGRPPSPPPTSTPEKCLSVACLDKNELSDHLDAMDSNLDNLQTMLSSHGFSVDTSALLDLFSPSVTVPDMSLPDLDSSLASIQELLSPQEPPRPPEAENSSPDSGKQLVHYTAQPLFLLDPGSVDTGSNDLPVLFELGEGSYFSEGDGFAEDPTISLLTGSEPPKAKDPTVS", "assay": "ATG_HSE_CIS: Attagene CIS-FACTORIAL HepG2 Assay for human Heat Shock Transcription Factor 1 (HSE) (AID 2282953)", "conditions": "HepG2 HSE cis-reporter, Attagene RNA transcription; actives raise or lower the signal", "summary_of_the_method": "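Cells were transfected with cis-element-driven reporter constructs, dosed for 24 h, then total RNA was reverse-transcribed and reporter cDNA amplified, FAM-labelled and digested with HpaI. Fragments were resolved by capillary electrophoresis; gain or loss was fitted against DMSO.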", "values": [
      {"molecule": "CC1(C)C(C=C(Cl)Cl)C1C(=O)OCc1cccc(Oc2ccccc2)c1", "note": "(stereo not drawn)", "outcome": "inactive"},
      {"molecule": "CCCOC(=O)c1ccc(C(=O)OCCC)nc1", "outcome": "inactive"},
      {"molecule": "O=C(Nc1ccc([N+](=O)[O-])cc1Cl)c1cc(Cl)ccc1O", "outcome": "inactive"},
      {"molecule": "COc1nc(C)nc(NC(=O)NS(=O)(=O)c2ccccc2OCCCl)n1", "outcome": "inactive"},
      {"molecule": "N#CSCSc1nc2ccccc2s1", "AC50": "18.1 µM (active)", "outcome": "inactive"},
      {"molecule": "CCC(O)=C1C(=O)CC(C(=O)O)CC1=O", "note": "(stereo not drawn)", "outcome": "inactive"},
      {"molecule": "CSC(=O)c1cccc2nnsc12", "outcome": "inactive"},
      {"molecule": "C[C@]12C[C@H](O)[C@H]3[C@@H](CCC4=CC(=O)CC[C@@]43C)[C@@H]1CC[C@@H]2C(=O)CO", "outcome": "inactive"},
      {"molecule": "O=C(O)C1(C(=O)Nc2ccc(Cl)cc2Cl)CC1", "outcome": "inactive"},
      {"molecule": "COC(=O)c1ccc(I)cc1S(=O)(=O)NC(=O)Nc1nc(C)nc(OC)n1", "outcome": "inactive"},
      {"molecule": "CC(=O)S[C@@H]1CC2=CC(=O)CC[C@]2(C)[C@H]2CC[C@@]3(C)[C@@H](CC[C@@]34CCC(=O)O4)[C@H]12", "AC50": "171 µM (active)", "outcome": "inactive"},
      {"molecule": "CCNc1nc(N)nc(Cl)n1", "outcome": "inactive"},
      {"molecule": "CC(C)CCCCCCc1ccc(O)cc1", "AC50": "15.3 µM (active) and 19.9 µM (active) and 17 µM (active)", "outcome": "inactive"},
      {"molecule": "CCCCOC(=O)[C@@H](C)Oc1ccc(Oc2ccc(C(F)(F)F)cn2)cc1", "outcome": "inactive"},
      {"molecule": "CCCCC(CC)COC(=O)c1ccccc1C(=O)O", "note": "(stereo not drawn)", "outcome": "inactive"},
      {"molecule": "CCOC(=O)[C@H](C)Oc1ccc(Oc2nc3ccc(Cl)cc3o2)cc1", "outcome": "inactive"},
      {"molecule": "CC(=O)[C@H]1CC[C@H]2[C@@H]3CCC4=CC(=O)CC[C@]4(C)[C@H]3CC[C@]12C", "AC50": "60 µM (active) and 149 µM (active)", "outcome": "inactive"},
      {"molecule": "CCCCOC(=O)C(C)Oc1ccc(Oc2ccc(C(F)(F)F)cn2)cc1", "note": "(stereo not drawn)", "outcome": "inactive"},
      {"molecule": "CCCCC(CC)CN1C(=O)C2C3C=CC(C3)C2C1=O", "note": "(stereo not drawn)", "outcome": "inactive"},
      {"molecule": "CCOC(=O)C(C)Oc1ccc(Oc2nc3ccc(Cl)cc3o2)cc1", "note": "(stereo not drawn)", "outcome": "inactive"},
      {"molecule": "CCN(CC)C(=O)c1cccc(C)c1", "outcome": "inactive"},
      {"molecule": "COC(=O)c1cccc(C)c1S(=O)(=O)NC(=O)Nc1nc(OCC(F)(F)F)nc(N(C)C)n1", "outcome": "inactive"},
      {"molecule": "OB(O)O", "outcome": "inactive"},
      {"molecule": "CCCCOCCOCCOCc1cc2c(cc1CCC)OCO2", "outcome": "inactive"},
      {"molecule": "CCCN(CCC)C(=O)SCC", "outcome": "inactive"},
      {"molecule": "c1ccc(Nc2ccccc2)cc1", "outcome": "inactive"},
      {"molecule": "CCOC(=O)COc1cc(-n2ncc(C(F)(F)F)c(C)c2=O)c(F)cc1Cl", "outcome": "inactive"},
      {"molecule": "CCCCCOC(=O)COc1cc(N2C(=O)C3=C(CCCC3)C2=O)c(F)cc1Cl", "AC50": "87.6 µM (active)"}
    ]}
  ]
}
